ChEMBL document CHEMBL1961873, “Compounds: GSK PKIS; Assays: Nanosyn kinase panel” (2012)

Columns and labels:
[1] = biological target: RAC-alpha serine/threonine-protein kinase (Homo sapiens) (UniProt P31749); details: at 0.1 µM
[2] = biological target: RAC-alpha serine/threonine-protein kinase (Homo sapiens) (UniProt P31749); details: at 1 µM
[3] = biological target: RAC-beta serine/threonine-protein kinase (Homo sapiens) (UniProt P31751); details: at 0.1 µM
[4] = biological target: RAC-beta serine/threonine-protein kinase (Homo sapiens) (UniProt P31751); details: at 1 µM
[5] = biological target: RAC-gamma serine/threonine-protein kinase (Homo sapiens) (UniProt Q9Y243); details: at 0.1 µM
RAC-gamma serine/threonine-protein kinase (Homo sapiens), sequence (Q9Y243 whole entry): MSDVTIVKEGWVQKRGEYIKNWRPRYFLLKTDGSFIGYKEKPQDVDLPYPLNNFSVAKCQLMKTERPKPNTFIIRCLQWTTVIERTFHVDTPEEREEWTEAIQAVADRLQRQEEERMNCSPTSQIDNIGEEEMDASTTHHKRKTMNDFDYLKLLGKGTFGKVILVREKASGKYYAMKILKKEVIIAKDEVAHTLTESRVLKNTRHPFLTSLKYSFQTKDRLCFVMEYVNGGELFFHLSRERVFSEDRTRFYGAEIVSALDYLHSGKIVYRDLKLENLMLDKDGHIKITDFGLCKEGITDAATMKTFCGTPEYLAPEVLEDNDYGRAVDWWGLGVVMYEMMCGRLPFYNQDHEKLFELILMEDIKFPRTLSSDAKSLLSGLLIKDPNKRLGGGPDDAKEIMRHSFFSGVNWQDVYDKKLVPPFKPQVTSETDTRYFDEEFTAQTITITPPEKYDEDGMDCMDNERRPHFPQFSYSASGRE

[6] = biological target: RAC-gamma serine/threonine-protein kinase (Homo sapiens) (UniProt Q9Y243); details: at 1 µM
[7] = biological target: G protein-coupled receptor kinase 6 (Homo sapiens) (UniProt P43250); details: at 0.1 µM
G protein-coupled receptor kinase 6 (Homo sapiens), sequence (P43250 whole entry, looked up): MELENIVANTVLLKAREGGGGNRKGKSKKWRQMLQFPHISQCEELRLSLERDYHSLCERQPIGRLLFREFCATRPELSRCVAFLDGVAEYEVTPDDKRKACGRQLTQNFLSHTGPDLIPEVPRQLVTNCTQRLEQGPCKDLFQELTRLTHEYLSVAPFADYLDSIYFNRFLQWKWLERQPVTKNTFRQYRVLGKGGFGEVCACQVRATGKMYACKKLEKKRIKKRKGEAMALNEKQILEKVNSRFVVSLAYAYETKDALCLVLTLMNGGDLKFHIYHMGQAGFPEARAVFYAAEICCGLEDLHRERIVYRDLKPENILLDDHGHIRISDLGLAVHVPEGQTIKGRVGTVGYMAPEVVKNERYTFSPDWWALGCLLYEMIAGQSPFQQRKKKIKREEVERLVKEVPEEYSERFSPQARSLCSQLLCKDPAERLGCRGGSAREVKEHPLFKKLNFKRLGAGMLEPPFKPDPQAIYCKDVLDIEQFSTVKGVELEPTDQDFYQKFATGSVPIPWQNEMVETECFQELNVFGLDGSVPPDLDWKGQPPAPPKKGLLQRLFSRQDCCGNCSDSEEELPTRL

[8] = biological target: G protein-coupled receptor kinase 6 (Homo sapiens) (UniProt P43250); details: at 1 µM
[9] = biological target: T1, Rhodopsin kinase GRK7 (Homo sapiens) (UniProt Q8WTQ7); details: at 0.1 µM
T1 sequence (whole entry): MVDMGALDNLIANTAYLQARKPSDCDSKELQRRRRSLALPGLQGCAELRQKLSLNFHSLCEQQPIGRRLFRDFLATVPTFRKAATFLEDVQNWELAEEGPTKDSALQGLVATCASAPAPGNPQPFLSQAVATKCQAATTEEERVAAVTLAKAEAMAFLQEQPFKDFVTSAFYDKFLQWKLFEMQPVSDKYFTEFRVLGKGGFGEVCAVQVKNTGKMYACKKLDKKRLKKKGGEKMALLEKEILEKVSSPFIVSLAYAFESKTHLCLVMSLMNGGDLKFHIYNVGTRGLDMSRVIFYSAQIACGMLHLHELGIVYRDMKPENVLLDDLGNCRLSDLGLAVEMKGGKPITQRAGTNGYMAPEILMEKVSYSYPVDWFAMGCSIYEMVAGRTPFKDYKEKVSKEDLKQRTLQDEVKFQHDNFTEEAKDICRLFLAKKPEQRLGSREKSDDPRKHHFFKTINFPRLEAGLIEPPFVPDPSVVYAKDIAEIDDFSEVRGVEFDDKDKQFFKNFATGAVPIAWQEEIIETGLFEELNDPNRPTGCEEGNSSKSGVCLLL

[10] = biological target: T1, Rhodopsin kinase GRK7 (Homo sapiens); details: at 1 µM

RAC-alpha serine/threonine-protein kinase (Homo sapiens), sequence (P31749 whole entry): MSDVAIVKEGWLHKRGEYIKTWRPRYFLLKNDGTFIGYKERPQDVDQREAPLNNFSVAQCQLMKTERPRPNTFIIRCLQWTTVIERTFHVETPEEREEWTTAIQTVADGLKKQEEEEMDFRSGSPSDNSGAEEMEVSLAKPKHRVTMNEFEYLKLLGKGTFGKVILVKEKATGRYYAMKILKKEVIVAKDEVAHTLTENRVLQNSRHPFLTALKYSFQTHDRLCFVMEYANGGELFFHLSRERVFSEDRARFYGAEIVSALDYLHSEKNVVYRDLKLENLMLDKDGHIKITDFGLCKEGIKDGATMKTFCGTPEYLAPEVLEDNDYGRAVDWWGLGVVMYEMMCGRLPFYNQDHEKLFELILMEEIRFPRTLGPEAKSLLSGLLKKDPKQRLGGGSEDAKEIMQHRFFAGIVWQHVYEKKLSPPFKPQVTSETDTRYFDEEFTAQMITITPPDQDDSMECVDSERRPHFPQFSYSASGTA
RAC-beta serine/threonine-protein kinase (Homo sapiens), sequence (P31751 whole entry): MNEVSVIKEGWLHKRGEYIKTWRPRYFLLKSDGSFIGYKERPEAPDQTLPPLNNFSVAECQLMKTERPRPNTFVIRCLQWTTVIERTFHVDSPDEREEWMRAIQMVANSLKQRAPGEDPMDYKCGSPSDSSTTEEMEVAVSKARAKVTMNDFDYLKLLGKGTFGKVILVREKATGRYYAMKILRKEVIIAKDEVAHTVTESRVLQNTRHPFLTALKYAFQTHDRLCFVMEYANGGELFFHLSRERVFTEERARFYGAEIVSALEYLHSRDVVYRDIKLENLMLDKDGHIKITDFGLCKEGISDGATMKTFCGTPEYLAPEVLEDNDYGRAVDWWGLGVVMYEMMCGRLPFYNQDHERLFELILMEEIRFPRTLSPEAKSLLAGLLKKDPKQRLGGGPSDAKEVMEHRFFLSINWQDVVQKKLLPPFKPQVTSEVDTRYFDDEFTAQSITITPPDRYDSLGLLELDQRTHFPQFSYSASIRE

Structure (SMILES) | inhibition [1] [%] | inhibition [2] [%] | inhibition [3] [%] | inhibition [4] [%] | inhibition [5] [%] | inhibition [6] [%] | inhibition [7] [%] | inhibition [8] [%] | inhibition [9] [%] | inhibition [10] [%]
Cc1ccc(NC(=O)c2ccnc(N3CCCC3)c2)cc1-c1ccc(C(=O)NCC2CC2)cc1 | -2.27 | -3.57 | -1.45 | -1.55 | -3.88 | -2.23 | 2.49 | 0.85 | 5.08 | 10.4
Fc1cccc(COc2ccc(Nc3ncnc4cc(-c5ccc[nH]5)sc34)cc2Cl)c1 | -3.51 | -3.04 | -2.34 | -1.49 | -3.34 | -3.78 | 5 | 2.64 | 1.96 | 13.6
COc1cc(C=NNc2ncnc3c2cnn3-c2ccccc2)ccc1O | 0.7 | -1.12 | 2.4 | -2.91 | 1.08 | -1.19 | 1.52 | -6.34 | -0.04 | -4.38
CCN1CCC(CC(=O)Nc2n[nH]c3nc(-c4cccs4)c(Br)cc23)CC1 | -2.05 | -0.11 | -3.94 | -1.99 | -2.82 | 2.59 | -0.66 | -2.54 | -7.57 | -4.43
NCc1ccc(-c2nc(-c3ccc(Cl)c(O)c3)c(-c3ccncc3)[nH]2)cc1 | 0.06 | 0.47 | -1.18 | -0.26 | -0.23 | 0.68 | -0.28 | -0.98 | -2.26 | 2.84
NS(=O)(=O)c1ccc(N/N=C2\C(=O)Nc3ccc(C(=O)NCCc4c[nH]cn4)cc32)cc1 | 1.49 | 0.74 | 3.41 | 1.59 | 1.65 | 2.39 | 5.89 | 9.39 | 5.2 | 7.5
N#Cc1c(NC(=O)c2cccc3ccccc23)sc2c1CCCC2 | 0.5 | 0.48 | 1.74 | 2.41 | 1.33 | 1.85 | 3.58 | 3.47 | 2.52 | 6.83
COc1cc2ncn(-c3cc(OCc4ccccc4C(F)(F)F)c(C(N)=O)s3)c2cc1OC | -2.43 | -2.44 | -2.6 | -2.54 | -3.14 | -1.66 | 0.88 | 0.91 | 9.69 | 6.72
O=C1NC(=O)C(c2ccccc2Cl)=C1Nc1cccc(O)c1 | 0.96 | 1.06 | 1.74 | 1.48 | 0.92 | 1.56 | 1.82 | 2.13 | 1.36 | -6.28
COc1ccc(-c2ccncc2)cc1C(N)=O | 0.88 | -0.34 | 0.41 | 2.06 | 1.15 | 2.9 | 5.49 | 5.53 | 9.86 | 2.23
CS(=O)(=O)CCNCc1nc(-c2ccc3ncnc(Nc4ccc(F)c(Cl)c4)c3c2)cs1 | 0.62 | -0.01 | 0.07 | 1.1 | 1.52 | -0.89 | 1.59 | 3.85 | 5.77 | -4.62
Cn1cc(C=C2C(=O)Nc3cccnc32)c2ccccc21 | 0.73 | 0.22 | 1.08 | 1.6 | 1.15 | 0.99 | -1.62 | 6.18 | 3.02 | 10.6
CN(C)c1cc2c(Nc3ccc4nc(Cc5ccccc5)[nH]c4c3)ncnc2cn1 | 1.02 | 0.52 | 2.3 | 2.71 | 1.37 | 3.27 | 2.98 | 6.85 | 20.5 | 22.6
CS(=O)(=O)CCNCc1ccc(-c2ccc3ncnc(Nc4ccc(OCc5cccc(F)c5)c(C(F)(F)F)c4)c3c2)o1 | 1.75 | 0.54 | 2.87 | 0.73 | 2.73 | 2.96 | 9.26 | 5.4 | 3.55 | 8.92
CS(=O)(=O)CCN(CC#N)Cc1ccc(-c2ccc3ncnc(Nc4ccc(OCc5cccc(F)c5)c(Cl)c4)c3c2)o1 | -1.63 | -3.32 | -3.4 | -2.91 | -3.18 | -0.79 | 0.99 | 3.25 | 6.9 | 2.37
COc1ccc(-c2nn3ncccc3c2-c2ccnc(Nc3ccc(Cl)c(C(F)(F)F)c3)n2)cc1 | 0.26 | 0.27 | 1.16 | 0.96 | 3.64 | -0.03 | 6.26 | 9.79 | 4.07 | 8.67
Cc1cccc(-c2n[nH]cc2-c2ccc3ncccc3n2)n1 | -0.73 | 0.02 | 0.56 | -0.22 | 2.42 | 2.13 | 0.46 | 3.16 | -0.51 | 5.08
